Hit rate of the full screen: of about 220,000 compounds, about 16,000 (7.3%) were called active. A call without a number means that no potency is given here. About 25% were inconclusive and are not listed. The call rests on the fitted dose curve; in most records, active means well fitted inhibition curve with a large enough effect (not every such curve was filed as active); inconclusive means small, poorly fitted or top-dose-only effect, or another doubt; inactive means no such curve, though single readings can be large or run the other way. This excerpt belongs to a sample that is enriched for actives.
Potency means the concentration at half of the fitted maximal effect.

The target in this assay is Aldehyde dehydrogenase 1A1 (Homo sapiens) (UniProt P00352). Kind of assay: qHTS Assay for Inhibitors of Aldehyde Dehydrogenase 1 (ALDH1A1). The settings on record: Purified ALDH1A1, NADH fluorescence, propionaldehyde substrate; series mostly up to 75.3 µM.
Sequence of Aldehyde dehydrogenase 1A1 (Homo sapiens) (P00352 whole entry, looked up): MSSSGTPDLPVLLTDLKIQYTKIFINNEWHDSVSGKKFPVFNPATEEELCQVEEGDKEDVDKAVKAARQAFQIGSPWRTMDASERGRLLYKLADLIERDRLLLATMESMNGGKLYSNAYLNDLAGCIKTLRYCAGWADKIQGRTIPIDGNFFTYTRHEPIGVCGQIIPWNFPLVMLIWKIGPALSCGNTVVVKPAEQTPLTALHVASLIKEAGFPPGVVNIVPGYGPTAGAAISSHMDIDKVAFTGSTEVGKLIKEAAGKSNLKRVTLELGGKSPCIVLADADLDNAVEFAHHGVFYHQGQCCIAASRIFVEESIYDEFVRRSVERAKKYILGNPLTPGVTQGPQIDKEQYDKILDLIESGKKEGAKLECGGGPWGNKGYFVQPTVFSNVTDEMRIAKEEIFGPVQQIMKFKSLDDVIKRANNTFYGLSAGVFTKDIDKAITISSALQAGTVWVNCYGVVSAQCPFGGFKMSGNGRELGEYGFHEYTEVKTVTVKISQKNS
In the case of `c1ccc(CN2CCC(N=C3NN=C(c4ccc5c(c4)OCCO5)CS3)CC2)cc1`, the Potency entry was “inactive”. `O=C(NCC1CCCO1)C1CCN(C2CCN(C(=O)C3CCCCC3)CC2)CC1` (stereo not given): the Potency result was “inactive”. Consider `COc1ccc(/C=N/NC(=O)c2ccccc2)cc1OS(=O)(=O)c1ccccc1`, for which the Potency is 14.1 µM (active). The same measure for `CCOC(=O)/C(=N\Nc1ccccc1Cl)N(C)C1CCS(=O)(=O)C1` (stereo not given): “inactive”; for `COCCNC(=O)NC(=O)COC(=O)C1(c2ccc(Cl)cc2)CC1`: “inactive”; for `Cc1ccc(S(=O)(=O)N(CC(=O)NCCSC2CCCCC2)c2ccccc2F)cc1`: “inactive”. In the case of `Cn1c(NN)nc2sc3c(c2c1=O)CCC3` it was “inactive”; in that of `O=C(c1ccco1)N1CCC2(CC1)CCN(c1ncccn1)CC2`, 25.1 µM (active); in that of `C/C(=N\NC(=O)C(N)=O)c1ccc2c(c1)OCCO2`, “inactive”. The same measure for `COc1ccc(Cn2c(=O)cc(C)[nH]c2=S)cc1`: “inactive”. In the case of `COc1ccc(N2C(=O)CC(Nc3ccc(F)cc3)C2=O)c([N+](=O)[O-])c1` (stereo not given), the Potency is 17.8 µM (active). The same measure for `COCCC(=O)Nc1ccc2c(c1)CN(C(=O)CCOC)CC2`: “inactive”; for `CCOc1ccc(NC(=O)Nc2cc(C)ccc2OC)cc1`: “inactive”.

Consider `O=C(Nc1ccc(N2CCN(C(=O)C3CC3)CC2)cc1)c1cccs1`, for which the Potency result is “inactive”.

With `Cc1ccc(Nc2nc(-c3sc(NC(=O)c4ccccc4)nc3C)cs2)cc1`, the Potency is 20 µM (active). The same measure for `CCn1cc(CN2CCCC(CNS(=O)(=O)Cc3ccccc3)C2)cn1` (stereo not given): “inactive”; for `S=C(NCCc1ccccc1)N1CCCCC1`: “inactive”. The same measure for `CCOC(=O)c1cc(-c2ccc(F)cc2)n(CC(=O)NCc2ccccn2)c1C`: “inactive”; for `Cc1ccc(SCC(=O)c2sc(-c3ccccc3)nc2C)cc1`: “inactive”. The same measure for `O=C(COc1ccc([N+](=O)[O-])cc1Cl)Nn1cnnc1`: “inactive”; for `O=C(Nc1cccc2ncccc12)C(Cl)(Cl)Cl`: “inactive”.

As for `COc1ccccc1NC(=O)C1=C(C)NC2=C(C(=O)CCC2)C1c1ccc(C)o1` (stereo not given), the Potency result is “inactive”. As to `N#CCSc1nc2ccccc2c(=O)n1-c1ccccc1`, the Potency was 12.6 µM (active).

Regarding `O=C(Cn1nnc2ccccc2c1=O)NCc1ccc(Cl)cc1`, the Potency result was “inactive”.

Turning to `S=C(NNC(=S)NC1CC2C=CC1C2)NC1CC2C=CC1C2` (stereo not given), the Potency is 12.6 µM (active).

In the case of `COc1ccc(CN(C)C(=S)Nc2ccc(Cl)cc2Cl)cc1`, the Potency result is “inactive”. Consider `O=C(NC(=S)Nc1ccc(S(=O)(=O)Nc2ncccn2)cc1)c1cccc(Br)c1`, for which the Potency was 10 µM (active). In the case of `Fc1ccc2nc(N3CCCCC3)sc2c1` it was “inactive”; in that of `Cn1c(=O)c2c(nc(N3CCCCCC3)n2CC(O)COc2ccc(Cl)cc2)n(C)c1=O` (stereo not given), 11.2 µM (active); in that of `CC(CC(=O)O)C(=O)c1ccc(Cl)c([N+](=O)[O-])c1` (stereo not given), “inactive”. In the case of `Cc1ccc(Cl)cc1NC(=S)N(CCN(C)C)Cc1cccs1` it was “inactive”; in that of `COC(=O)C1=C(C)NC(=O)/C1=C/c1ccc(CNS(=O)(=O)c2ccc(C)cc2)o1`, “inactive”; in that of `CCCn1c(N)c(C(=O)CSc2nnc(-c3cccnc3)n2-c2ccc(C)cc2C)c(=O)[nH]c1=O`, “inactive”.

As to `O=c1cc(-c2ccccc2)nc(N2CCCCC2)[nH]1`, the Potency entry is “inactive”. In the case of `Cc1cccc(C(=O)Nc2ccccc2N2CCN(c3ccc(F)cc3)CC2)c1` it was “inactive”; in that of `COc1ccc(NC(=O)CSc2nc(C)cs2)cc1`, “inactive”; in that of `Cc1occc1C(=O)N1CCCc2ccccc21`, 31.6 µM (active). `O=C(CCCN1C(=O)CCC1=O)Nc1ccc(Cl)c(C(F)(F)F)c1`: the Potency entry was “inactive”. The same measure for `CC1=C/C(=N\S(=O)(=O)c2ccccc2)C(C(C)C)=CC1=O`: “inactive”; for `Cn1cnnc1Sc1ccc(CN2CCN(C3CCCC3)C(CCO)C2)o1` (stereo not given): “inactive”; for `COc1ccccc1-n1nnnc1S(=O)(=O)Cc1ccc(Cl)cc1`: 2.51 µM (active). The same measure for `CC(=O)Nc1ccc(S(=O)(=O)N(C)c2ccc(OCC(=O)OCC(=O)N3CCCCC3)cc2)cc1`: “inactive”. For the molecule `CCOc1ccc(C(=O)N(Cc2ccc(N(C)C)cc2)C2CCS(=O)(=O)C2)cc1` (stereo not given), the Potency was 12.6 µM (active). In the case of `COC(=O)c1c(NC(=O)c2cccs2)sc2c1CCCC2` it was “inactive”; in that of `Cc1cccc(N2C(=O)c3cccnc3C2=O)c1`, “inactive”; in that of `COC(=O)COc1ccc(C2NC(=O)NC(C)=C2C(=O)NCc2ccccc2)cc1OC` (stereo not given), “inactive”. In the case of `CCCCc1ccc(S(N)(=O)=O)cc1` it was “inactive”; in that of `CC(C)c1cnc(NC(=O)Cc2ccccc2)s1`, “inactive”. For `COc1ccc(N2CCN(Cc3nnc(-c4ccccc4)o3)CC2)cc1`, the Potency result is “inactive”.

As for `CCOC(=O)CNC(=O)CSc1nnnn1-c1cc(C)ccc1C`, the Potency is 7.08 µM (active). In the case of `C=CCC1(CC=C)CCCN1C(=O)CC1C(=O)NCCN1Cc1ccccc1OC` (stereo not given), the Potency result is “inactive”. The same measure for `Cc1ccc(S(=O)(=O)NCCSc2ccccc2)cc1[N+](=O)[O-]`: 7.08 µM (active).

With `Cc1ccc(NC(=O)c2csc3c2CCCC3)cc1`, the Potency was 20 µM (active). The same measure for `CN(C)NC(=O)C(NC(=O)c1ccc(N)cc1)C12CC3CC(CC(C3)C1)C2` (stereo not given): “inactive”. The same measure for `COc1ccc(CN(C(=O)c2cccs2)c2nccs2)cc1OC`: “inactive”; for `CN(C(=O)CSc1nnc(Nc2ccccc2)s1)C1CCS(=O)(=O)C1` (stereo not given): “inactive”. The same measure for `Cc1cc(C)nc(NC(=O)C(C)N2C(=O)c3ccccc3C2=O)n1` (stereo not given): “inactive”.

Consider `Cn1nnnc1SCc1cc(=O)[nH]c2ccccc12`, for which the Potency entry is “inactive”. As to `CCCCC(C(=O)OCC(=O)c1ccc(OC)cc1)N1C(=O)c2ccccc2C1=O` (stereo not given), the Potency entry was “inactive”. In the case of `CSc1ncccc1C(=O)N1CCCC(CCC(=O)NCc2ccccc2F)C1` (stereo not given) it was “inactive”; in that of `COc1ccccc1C(=O)CSc1cccc[n+]1[O-]`, 14.1 µM (active); in that of `O=S(=O)(NCCc1ccccc1)c1ccccc1`, “inactive”. For the molecule `COc1ccc(CCNC(=O)c2cc3sccc3n2C)cc1OC`, the Potency entry is “inactive”. The same measure for `COc1cccc2cc(/C(C)=N/NC(=O)c3ccco3)oc12`: “inactive”. In the case of `CCOC(=O)Cn1c(=O)oc2cc(S(=O)(=O)N(C)Cc3ccco3)ccc21` it was 15 µM (active); in that of `CCOc1ccc(/C=N/Nc2nncc(-c3ccccc3)n2)cc1OC`, “inactive”. Take `O=[N+]([O-])c1ccccc1OCCCCN1CCCCC1`: the Potency result was “inactive”. The same measure for `Cc1ccnc(SCC(N)=O)n1`: “inactive”; for `Cc1nc(Cl)c2oc3ccccc3c2n1`: “inactive”; for `Cc1ccc(NC(=S)NCCN2CCOCC2)cc1`: “inactive”.

Regarding `Cc1ccc(S(=O)(=O)N2CCOCC2)cc1NC(=O)CSc1nnc(N)s1`, the Potency result is “inactive”. The same measure for `COc1ccc(NC(=O)c2sc(N)nc2-c2ccccc2)cc1`: “inactive”; for `Cn1c(=O)[nH]c(=O)c2c1nc(N1CCN(CCO)CC1)n2CCSc1nc2ccccc2s1`: “inactive”; for `Cn1c2c(c(=O)n(C)c1=O)C1c3ccccc3OCC1C(C)(C)O2` (stereo not given): 28.2 µM (active). Turning to `Cc1ccccc1-c1nnc(SCC(=O)NCc2ccc3c(c2)OCO3)n1C`, the Potency entry is “inactive”. Regarding `CN(c1ccccc1)S(=O)(=O)c1ccc(Cl)c(C(=O)OCC(N)=O)c1`, the Potency entry was “inactive”. As to `N#Cc1ccc(CSc2nnc3ccccn23)cc1`, the Potency entry is “inactive”. Consider `COc1ccc(/C=C(/CC(=O)Nc2ccc(C)cc2)c2nc3ccccc3s2)cc1`, for which the Potency entry is “inactive”. The same measure for `CN(C)/C=C1\C=C(c2ccccc2)OC1=O`: 10 µM (active); for `Clc1ccc(N/N=C/c2cccs2)nn1`: “inactive”; for `CSc1cccc(NC(=S)N(Cc2ccccc2)Cc2ccccn2)c1`: “inactive”. In the case of `CC1=C(C(=O)N(C)C)C(c2ccccc2OC(F)F)NC(=O)N1` (stereo not given) it was “inactive”; in that of `O=C(NNC1=C(C(=O)C(F)(F)F)CCC1)c1ccncc1`, “inactive”; in that of `CC(=O)Nc1nc2ccccc2n1Cc1ccc(C)cc1`, “inactive”. Turning to `CCOc1ccc(C2C(C(=O)O)c3ccccc3C(=O)N2CCN2CCOCC2)cc1` (stereo not given), the Potency result was “inactive”.

With `CC(=O)C1=C(C)NC2=C(C(=O)CC(C)(C)C2)C1C` (stereo not given), the Potency result was “inactive”. With `Nc1ccccc1Sc1ccc(C(F)(F)F)cc1[N+](=O)[O-]`, the Potency entry was “inactive”. In the case of `COc1cccc(OCCCN2CCCCCC2)c1` it was 14.1 µM (active). The same measure for `CCO[C@@H]1OC(C(=O)NCc2nc3ccccc3[nH]2)=C[C@H](C2CCCCC2)[C@H]1CCCO`: “inactive”.

`O=C(N/N=C/c1ccc2c(c1)OCO2)C(=O)N1CCCC1`: the Potency result was “inactive”. In the case of `C[C@@H]1CC[C@]2(O[C@@H](CCO)C[C@H](O)[C@H]2O)O1` it was “inactive”. The same measure for `CCn1c(C(C)C)n[nH]c1=S`: “inactive”; for `CCOc1ccc(C(=O)Nc2cccc(SC)c2)cc1`: “inactive”. In the case of `COc1ccc([N+](=O)[O-])cc1C1NN=C(c2cccc3ccccc23)S1` (stereo not given) it was 10 µM (active); in that of `Cc1cc(NC(=O)CSc2nc3ccccc3n2CC(C)C)no1`, “inactive”. As to `CCN(CC)S(=O)(=O)c1ccc(C)c(NC(=O)COc2ccc(Br)cc2Cl)c1`, the Potency entry was “inactive”. In the case of `Cc1nnc(SCC(=O)N2c3ccccc3C(C)(c3ccc(Cl)cc3)CC2(C)C)s1` (stereo not given) it was “inactive”. The same measure for `COc1ccc(NS(=O)(=O)c2cc(NC(=O)CC(=O)c3ccc([N+](=O)[O-])cc3)ccc2C)cc1`: “inactive”; for `CCO[C@H]1OC(C(=O)O)=C[C@@H](C2CCCCC2)[C@@H]1CCCO`: “inactive”; for `CN1CCN(S(=O)(=O)c2ccc(NC(=O)C3CCCO3)cc2)CC1` (stereo not given): “inactive”.

For `N#Cc1ccc(Oc2ccc(C(F)(F)F)cc2NC(=O)c2ccc(F)cc2)cc1`, the Potency result was “inactive”.

Regarding `COc1ccc(NS(=O)(=O)c2ccc(NC(C)=O)cc2)cc1OC`, the Potency entry is “inactive”.

As for `CNC(=S)N/N=C/c1cn(Cc2ccc(C)cc2)c2ccccc12`, the Potency entry was “inactive”. On to `Clc1ncn(CCOc2ccccc2)c1Cl`, for which the Potency entry was “inactive”.

On to `CCN1CCN(CC(=O)c2cc(OC)c(OC)c(OC)c2)CC1`, for which the Potency is 28.2 µM (active).

The values above are taken from PubChem BioAssay AID1030 (National Center for Advancing Translational Sciences (NCATS), 2008).
